Values joined by “and” are separate entries in the source; they are usually repeats but may differ in a detail not shown here. Equal entries are not always repeated. The campaign covered roughly 4,300 compounds. About 4,000 (93%) were called active.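 How the source made its calls: active means inhibition above its plate's cutoff, the mean test-well inhibition plus 3 SD (cut at about 4.8% in these data); inactive means the rest.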 The set was probably picked from earlier hits. The list is a sample of the results.
Assay: DNA CAG/GTC dye complex inhibitors – biochemical, fluorescence, TO-PRO-1 dye, d(CAG) DNA oligo, counter-screen for rCAG RNA repeat binder project (AID 652068);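 further: 0% = DNA dye mix with DMSO and 100% = 100 µM mitoxantrone; hits displace the dye from DNA and so lower well fluorescence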
Settings: d(CAG) DNA oligo TO-PRO-1 dye displacement, at 3 µM, hits give high values
With `Cc1ccc(C)c(Cn2nnc3c(=O)[nH]c(C(=O)Nc4ccc(F)cc4)nc32)c1` the inhibition was 11.1% (active).
For `O=[N+]([O-])c1cc(Br)c(O)c(/C=N/Nc2nc3ccccc3s2)c1`, the inhibition was 83.5% (active).
In the case of `CCCCCCC(=O)Nc1nc(C)c(-c2csc(Nc3cc(Cl)ccc3OC)n2)s1`, the inhibition is reported as 11.6% (active).
With `COc1ccc(S(=O)(=O)/N=C2\C=C(NS(=O)(=O)c3ccccc3)C(=O)c3ccccc32)cc1` the inhibition was 56.1% (active).
For `Cc1ccc(Cn2c(SCC(=O)N/N=C/c3ccccc3OCC(=O)O)nc3ccccc32)cc1`, the inhibition was 23% (active).
In the case of `CC(=N\NC(=O)c1cc(Br)ccc1O)/C(=N/O)C(=O)Nc1ccccc1`, the inhibition is reported as 3.8% (inactive).
For `O=C(Nc1nnc(-c2ccccc2)o1)c1cc(-c2cccs2)nc2ccccc12`, the inhibition was 28.7% (active).
In the case of `CC(=O)Nc1ccc(S(=O)(=O)Nc2nc(-c3ccc(C(C)(C)C)cc3)cs2)cc1`, the inhibition is reported as 30.7% (active).
In the case of `COC(=O)c1c(NC(=O)C2CC(C)=C(C)CC2C(=O)O)sc2c1CCCCC2` (stereo not drawn), the inhibition is reported as 20.6% (active).
For `O=C(O)c1ccccc1/C=N/Nc1ccc(S(=O)(=O)Nc2ccc(Cl)cc2)cc1[N+](=O)[O-]`, the inhibition was 27.1% (active).
For `CCCOc1ccc(Cn2c(O)cc(=O)[nH]c2=O)cc1`, the inhibition was 6.06% (active).
With `Cc1nnc(SC(C(=O)Nc2cc(Cl)cc(Cl)c2)c2ccccc2)[nH]c1=O` (stereo not drawn) the inhibition was 28% (active).
In the case of `Cc1ccc(OCCC(=O)Nc2ccc(S(=O)(=O)Nc3nccs3)cc2)cc1`, the inhibition is reported as 14.7% (active).
In the case of `O=c1cc(CN2CCN(S(=O)(=O)/C=C/c3ccccc3)CC2)c2ccc(O)cc2o1`, the inhibition is reported as 13.1% (active).
With `COc1cc(C2CC(=O)N3CN(Cc4ccccc4)CSC3=C2C#N)ccc1OCc1ccccc1` (stereo not drawn) the inhibition was 12.4% (active).
With `Cc1ccc(-n2c(SCC(=O)Nc3ccc(S(=O)(=O)Nc4nccs4)cc3)nnc2-c2cccnc2)cc1` the inhibition was 24.7% (active).
In the case of `Cc1cc(Br)cn2c(Cc3cccc(F)c3)c(-c3cccc(Br)c3)nc12`, the inhibition is reported as 2.14% (inactive).
In the case of `O=C(Nc1cccc(Cl)c1)Nc1ccccc1NS(=O)(=O)c1cccs1`, the inhibition is reported as 9.83% (active).
For `CCOC(=O)c1ccccc1N1C(=O)C2Sc3[nH]c(=O)sc3C(/C=C/c3ccccc3)C2C1=O` (stereo not drawn), the inhibition was 18.1% (active).
For `O=C(CCCN1C(=O)/C(=C\c2ccco2)SC1=S)Nc1cccc2ccccc12`, the inhibition was 13.7% (active).
In the case of `Cc1ccc(CSc2nc(-c3ccccc3)c(C#N)c(=O)[nH]2)cc1`, the inhibition is reported as 28.7% (active).
With `CC(=O)Nc1ccc(-c2csc(NC(=O)Nc3ccccc3)n2)cc1` the inhibition was 22.8% (active).
With `COc1ccc(Br)cc1/C=N/Nc1ccc(S(=O)(=O)Nc2ccccc2C(=O)O)cc1[N+](=O)[O-]` the inhibition was 71.3% (active).
In the case of `COc1cc(NC(=O)c2ccccc2NS(=O)(=O)c2ccc(Cl)s2)cc(OC)c1`, the inhibition is reported as 46.6% (active).
In the case of `CC1CCCCN1S(=O)(=O)c1ccc(C(=O)Nc2nnc(-c3cccs3)o2)cc1` (stereo not drawn), the inhibition is reported as 14.2% (active).
In the case of `COc1cccc2sc(NNC(=O)c3nc4ccccc4s3)nc12`, the inhibition is reported as 42.1% (active).
For `Cc1ccc(S(=O)(=O)NCCC(c2ccccc2)c2ccccc2)cc1C(=O)O`, the inhibition was 5.44% (active).
In the case of `CCCc1ccc(OCC(=O)NNC(=S)NC(=O)c2ccco2)cc1`, the inhibition is reported as 14.4% (active).
For `NC(=O)c1c(Nc2nc3c(F)cccc3s2)sc2c1CCCC2`, the inhibition was 14.3% (active).
With `Oc1c(Cl)cc(Cl)c(Cl)c1Cc1c(O)c(Cl)cc(Cl)c1Cl` the inhibition was 76.5% (active).
For `CCOC(=O)C1Nc2ccc(C(F)(F)F)cc2C2C=CCC12` (stereo not drawn), the inhibition was 9.84% (active).
With `Nc1[nH]c(=S)nc2nc(-c3ccccc3)c(-c3ccccc3)nc12` the inhibition was 13.8% (active).
For `NC(c1csc(NC(=O)Nc2cccc(C(F)(F)F)c2)n1)C1CCCCC1` (stereo not drawn), the inhibition was 4.91% (active).
For `O=C(Nc1cccc(F)c1)c1cc(-c2ccco2)nc2ccccc12`, the inhibition was 3.28% (inactive).
In the case of `CCc1nnc(NS(=O)(=O)c2ccc(NC(=O)c3cccc(OC(F)(F)C(F)F)c3)cc2)s1`, the inhibition is reported as 22.8% (active).
In the case of `Cc1cc(N2C(=O)C(O)=C(C(=O)c3ccc(C)o3)C2c2ccc(OCc3ccccc3)cc2)no1` (stereo not drawn), the inhibition is reported as 23.8% (active).
In the case of `CC(C)c1ccc(Nc2nnc(SCC(=O)c3nnc(-c4ccccc4)o3)s2)cc1`, the inhibition is reported as 27.2% (active).
For `Cc1c(C)c2c(OCC(=O)N[C@@H](C(=O)O)c3ccccc3)cc3c(c2oc1=O)CCC(C)(C)O3`, the inhibition was 12.5% (active).
With `C=CCSc1nsc(NC(=O)Nc2cccc(C(C)=O)c2)n1` the inhibition was 16.3% (active).
In the case of `Cc1cccc(OCC(=O)Nc2ccc(C(=O)O)cc2NC(=O)COc2cccc(C)c2)c1`, the inhibition is reported as 11.1% (active).
With `Cc1ccc(S(=O)(=O)N2[C@@H](c3ccc(Br)cc3)C(C(=O)O)=C[C@H]2CC2CCCC2)cc1` the inhibition was 34.4% (active).
With `O=C(O)c1[nH]c2ccccc2c1C(c1cccc(O)c1)c1c(C(=O)O)[nH]c2ccccc12` the inhibition was 12.6% (active).
With `COc1ccc(/C=C/C(=O)c2ccc(NS(=O)(=O)c3ccc(C)cc3)cc2)cc1O` the inhibition was 18.4% (active).
With `COc1ccc(NS(=O)(=O)c2cc(C(=O)Nc3ccccc3C(=O)O)ccc2C)cc1` the inhibition was 18.6% (active).
With `O=C(O)CCn1cc(/C=C/C(=O)c2ccc(Cl)cc2)c(-c2cccc(Br)c2)n1` the inhibition was 53.6% (active).
For `CN1CCN(S(=O)(=O)c2cccc(C(=O)Nc3sccc3C#N)c2)CC1`, the inhibition was 7.1% (active).
In the case of `Cc1ccc(-n2c(SCC(=O)Nc3ccc(S(=O)(=O)Nc4nccs4)cc3)nnc2-c2ccccn2)cc1`, the inhibition is reported as 23.8% (active).
For `COc1ccc(OC)c(NC(=O)CSc2nc(-c3ccccc3)cc(=O)[nH]2)c1`, the inhibition was 5.74% (active).
With `Cc1ccc(/C=C/C(=O)Nc2ccc([N+](=O)[O-])c(NC(=O)/C=C/c3ccc(C)o3)c2)o1` the inhibition was 24.9% (active).
In the case of `CCn1c(SCC(=O)Nc2ccc(S(=O)(=O)Nc3onc(C)c3C)cc2)nnc1-c1ccccc1`, the inhibition is reported as 6.29% (active).
In the case of `CC(=O)Nc1ccc(C(=O)Nc2nc(-c3cc(C)n(Cc4ccccc4)c3C)cs2)cc1`, the inhibition is reported as 14.6% (active).
With `Cc1cc(/C=N/Nc2ccc([N+](=O)[O-])cn2)c(C)n1-c1cccc(C(=O)O)c1` the inhibition was 10.4% (active).
With `O=C(O)c1ccc(N/N=C/c2cn(-c3ccccc3)nc2-c2cccs2)cc1` the inhibition was 23% (active).
In the case of `COc1ccc(OCC(=O)Nc2nnc(-c3ccco3)s2)cc1`, the inhibition is reported as 8.39% (active).
For `O=C(Nc1nncs1)c1ccccc1NS(=O)(=O)c1cccs1`, the inhibition was 6.44% (active).
In the case of `O=S(=O)(Nc1ccc(O)c2ccccc12)c1ccc(OC(F)(F)F)cc1`, the inhibition is reported as 23.5% (active).
For `COC(=O)c1sccc1NC(=O)CSc1ccccc1NS(=O)(=O)c1cc(Cl)ccc1Cl`, the inhibition was 32.6% (active).
For `Cc1ccc(NC(=O)Nc2nnc(-c3ccncc3)s2)cc1`, the inhibition was 13.7% (active).
For `Cc1ccc(-n2c(SCC(=O)Nc3ccc(S(=O)(=O)Nc4nccs4)cc3)nnc2-c2ccncc2)cc1`, the inhibition was 35.9% (active).
In the case of `O=C(Nc1ccccc1)Nc1nnc(COc2ccccc2F)s1`, the inhibition is reported as 24.9% (active).
In the case of `Cc1c(CCC(=O)N[C@@H](CC(C)C)C(=O)O)c(=O)oc2c(C)c3oc4c(c3cc12)CCCC4`, the inhibition is reported as 12.2% (active).
In the case of `Cc1oc2cc([N+](=O)[O-])c(O)c([N+](=O)[O-])c2c1C(=O)c1ccc(Br)cc1`, the inhibition is reported as 15.8% (active).
With `O=C(NNc1c2ccccc2nc2ccccc12)c1cc2ccccc2cc1O` the inhibition was 27.7% (active).
In the case of `Cc1ccc2nc(N3C(=O)C(O)=C(C(=O)c4ccco4)C3c3cccc(O)c3)sc2c1` (stereo not drawn), the inhibition is reported as 37.6% (active).
With `Cc1cc(C)cc(OCC(=O)Nc2cc(NC(=O)COc3cc(C)cc(C)c3)cc(C(=O)O)c2)c1` the inhibition was 39.1% (active).
With `Cc1cc(NS(=O)(=O)c2ccc(NC(=O)CSc3nnc(-c4ccc(C(C)(C)C)cc4)n3Cc3ccco3)cc2)nc(C)n1` the inhibition was 4.42% (active).
In the case of `Cc1cc(/C=C2/C(=N)N3C(=NC2=O)SN=C3S(C)(=O)=O)c(C)n1-c1ccccc1`, the inhibition is reported as 53.2% (active).
In the case of `COc1ccc(S(=O)(=O)NCCc2c[nH]c3ccccc23)cc1OC`, the inhibition is reported as 0.56% (inactive).
With `Cc1noc(NS(=O)(=O)c2ccc(NC(=O)c3oc4ccc(F)cc4c3C)cc2)c1C` the inhibition was 25.4% (active).
In the case of `COc1cccc(/C=N/Nc2ccc(S(=O)(=O)Nc3ccccc3C(=O)O)cc2[N+](=O)[O-])c1O`, the inhibition is reported as 79.1% (active).
For `Cc1ccc(SC(CC(=O)c2ccc(C(C)(C)C)cc2)C(=O)O)cc1` (stereo not drawn), the inhibition was 12.6% (active).
For `COc1cccc(-c2coc3cc4oc(=O)c(CC(=O)O)c(C)c4cc23)c1`, the inhibition was 11.6% (active).
In the case of `O=c1oc(-c2ccccc2NS(=O)(=O)c2ccc(Cl)cc2)nc2ccccc12`, the inhibition is reported as 8.49% (active).
For `Cc1ccc(S(=O)(=O)N2[C@@H](c3ccccc3F)C(C(=O)O)=CC[C@H]2c2ccc(Cl)cc2)cc1`, the inhibition was 29.3% (active).
In the case of `O=C(O)CC/C(=C\c1cc2c(cc1Br)OCO2)c1nc2ccccc2s1`, the inhibition is reported as 13.3% (active).
In the case of `O=C(Nc1nc(-c2ccco2)c(-c2ccco2)s1)c1ccco1`, the inhibition is reported as 16.6% (active).
In the case of `Cc1ccc2cc(/C=N/Nc3ccc(C(=O)O)cc3)c(Cl)nc2c1`, the inhibition is reported as 12% (active).
With `C=C1c2c(Cl)ccc(O)c2C(O)=C2C(=O)[C@]3(O)C(O)=C(C(N)=O)C(=O)[C@@H](N(C)C)[C@@H]3[C@@H](O)C12` (stereo partly drawn) the inhibition was 38% (active).
In the case of `Cc1sc(NC(=O)c2ccc3ncsc3c2)c(C(N)=O)c1C`, the inhibition is reported as 7.12% (active).
For `CCN1C(=O)/C(=C2/Sc3ccccc3N2CCCS(=O)(=O)O)SC1=S`, the inhibition was 7.23% (active) and 13.9% (active).
For `NS(=O)(=O)c1ccc(N=Nc2c(O)[nH]c3ccc(Br)cc23)cc1`, the inhibition was 9.96% (active).
For `O=C(Nc1ccc(S(=O)(=O)Nc2nccs2)cc1)c1cccc(S(=O)(=O)N2CCOCC2)c1`, the inhibition was 5.67% (active).
For `CCc1ccc(OC(C)C(=O)Nc2ccc(S(=O)(=O)Nc3cc(C)on3)cc2)cc1` (stereo not drawn), the inhibition was 5.12% (active).

Source: PubChem BioAssay AID652068 (The Scripps Research Institute Molecular Screening Center, 2013)
